The values below come from PubChem BioAssay (NCATS).

Results filed as inconclusive are left out. Values without a mark were called inactive. Active and inactive are the calls of the source. Calls come from the whole dose curve; as a rule, active = well fitted inhibition curve with a large enough effect; inconclusive = small, poorly fitted or top-dose-only effect; inactive = flat fitted curve, though single readings scatter.
% is set by controls: 0 for no effect and ±100 for the full control effect; potency is the fitted concentration of half-maximal effect.

Chain of Calcium and integrin-binding protein 1 (Homo sapiens) (Q99828 whole entry, looked up): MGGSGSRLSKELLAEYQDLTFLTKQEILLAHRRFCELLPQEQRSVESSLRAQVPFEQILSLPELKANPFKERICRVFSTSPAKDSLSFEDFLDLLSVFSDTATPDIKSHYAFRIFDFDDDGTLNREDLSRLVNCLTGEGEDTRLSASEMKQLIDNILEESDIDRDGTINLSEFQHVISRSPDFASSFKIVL

In the assay the target is Calcium and integrin-binding protein 1 (Homo sapiens) (UniProt Q99828). Kind of assay: Primary qHTS for Identification of Calcium Integrin Binding Protein 1 (CIB1) Competitor (AID 1508620). For activity change, negative = inhibition: top concentration of the series differs between compounds. As to conditions: CIB1-GST / FITC-alphaIIb peptide fluorescence polarization; series mostly up to 114 µM; activity change, negative = inhibition: at the top concentration. The procedure, abridged:
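Fluorescence polarization competition: GST-tagged CIB1 (1 uM final) preincubated with compound 15 min at room temperature, then FITC-labelled alphaIIb peptide (100 nM final) added. After 15 min at room temperature, polarization read at Ex 480/Em 540.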
Background: qHTS replaces the single test concentration by a dilution series.
Turning to `Cc1cccc(CNc2ncnc3ccc(-c4cccc(C)c4)cc23)c1`, the “activity change, negative = inhibition” value is 4.09%. The same measure, in the same setting: with `COc1ccc(C2Nc3ccccc3C(=O)N2Cc2cccs2)cc1COc1c(C)cc(NC(C)=O)cc1C` (stereo not given) the figure was 5.9%.

For `COC(=O)c1ccccc1NC(=O)c1ccc(C#N)cc1`, the “activity change, negative = inhibition” value is -2.51%.

On to `c1nc(N2CCC(N3CCCC3)CC2)c2cc(-c3ccc4c(c3)OCO4)ccc2n1`, for which the “activity change, negative = inhibition” value was 4.16%. On the same count and under the same terms, with `COc1cccc(-n2cnc3cc(C(=O)N4CCCCC4)ccc32)c1` the figure was 6.63%; with `CCNC(=O)c1ccc(-c2ccc3ncnc(NCc4nccs4)c3c2)o1`, -17.2%. Still for that read-out and setting: with `O=C(Nc1ccc(-c2nc3ccccc3[nH]2)cc1)c1ccc2ncsc2c1` the figure was -5.53%. The same measure, in the same setting: with `Cc1cccc(CNc2ccnc(-c3cccc4ccccc34)n2)c1` the figure was -0.406%. Consider `CN1CCN(c2cccc(Nc3nn4c(=O)c5ccccc5nc4s3)c2)CC1`, for which the Potency result was “inactive”. In the case of `Cc1cc(-c2nnc3n2CCCCC3)c(C)n1-c1cccc(C(F)(F)F)c1`, the “activity change, negative = inhibition” value is 2.31%. Still for that read-out and setting: with `N#Cc1nc(Nc2cc(F)cc(F)c2)c2ncn(CCN3CCCC3)c2n1` the figure was 6.34%.

On to `O=[S+]([O-])(NC[C@H]1CCC[C@H](CN[S+](=O)([O-])c2c(F)cccc2F)C1)c1ccc2c(c1)OCCO2`, for which the “activity change, negative = inhibition” value is 1.79%.

As for `CCOC(=O)c1ccc(O)c2ncc(NCC3CCCN(CCc4ccccc4)C3)cc12` (stereo not given), the “activity change, negative = inhibition” value is -6.05%.

`Cc1cc(NC(=O)Nc2cccc(-c3ccncc3)n2)ccc1Cl`: the Potency result is “inactive”.

Turning to `COc1ccc(C2=Nn3c(nnc3-c3ccc(OC)c(OC)c3)SC2)cc1OC`, the “activity change, negative = inhibition” value was 1.49%.

Regarding `CCOc1ccc(CCNC(=O)c2csc(Br)n2)cc1OCC`, the “activity change, negative = inhibition” value was 3.56%. The same measure, in the same setting: with `O=C1CCc2cc([S+](=O)([O-])NC3CCOCC3)ccc2N1` the figure was 2.54%; with `FC(F)(F)c1ccccc1-c1nc(NCc2ccccc2)c2ccccc2n1`, 1.56%; with `Cc1cc(C)nc(NC(=S)N2CCN(C3=Nc4ccccc4Oc4ccccc43)CC2)c1`, -7.85%. With `COc1ccc(CNc2ccc(S(=O)(=O)Nc3nccs3)cc2)c(O)c1`, the “activity change, negative = inhibition” value was -12.5%. The same measure, in the same setting: with `O=[S+]([O-])(/C=C/c1nc(Nc2cc(F)cc(F)c2)c2ncn(CC(F)F)c2n1)c1ccccc1` the figure was 3.18%; with `Cn1nnnc1Sc1ncnc2scc(-c3cccc(Cl)c3)c12`, 3.82%. As for `O=C(NCCc1ccc2c(c1)OCO2)c1cc2sccc2[nH]1`, the “activity change, negative = inhibition” value is 2.97%. On the same count and under the same terms, with `Oc1ccc(Nc2nc(-c3ccncc3)nc3ccccc23)cc1F` the figure was -12.1%; with `CC(C)CN1CC2=C(C1=O)C(c1ccccc1Cl)N=C(Nc1nc3ccccc3o1)N2` (stereo not given), -0.571%. The same measure, in the same setting: with `Cc1cc(C=CC#N)cc(C)c1Nc1nc(Nc2ccc3c(c2)OCO3)c2[nH]cnc2n1` the figure was -15.5%. Still for that read-out and setting: with `COc1ccc(OC)c(-c2nnc3n2N=C(c2ccccc2OC)CS3)c1` the figure was 7.1%; with `Cc1ccc(-c2nn3c(-c4ccccc4)nnc3s2)cc1NC(=O)c1ccc(-c2cccc(Cl)c2)o1`, 26.5%. As for `Cc1ccc(-c2ccc(=O)n(CC(=O)NCCCN(C)C)n2)cc1`, the “activity change, negative = inhibition” value was -1.42%.

In the case of `COc1cc(-c2nc(Nc3ccc(F)c(F)c3)c3ccccc3n2)ccn1`, the “activity change, negative = inhibition” value is 8.98%.

For the molecule `Cc1c(P(=S)(c2ccccc2)c2ccccc2)[n+]2ccccc2n1CCCc1ccccc1`, the “activity change, negative = inhibition” value was -3.19%.

In the case of `CCCN(Cc1cccs1)c1ncnc2ccc(-c3ccc4c(c3)OCO4)cc12`, the “activity change, negative = inhibition” value was 9.67%. Turning to `CC(=O)Nc1sc2c(c1-c1nc3ccccc3o1)CCN(C(C)C)C2`, the Potency was 50.1 µM (active). On to `COc1cccc(CNc2ccc(S(=O)(=O)Nc3nc4ccccc4o3)cc2)c1O`, for which the “activity change, negative = inhibition” value was -16.4%. Same read-out and setting: with `NC(=O)C1CCN(c2ncc(-c3cccc(F)c3)s2)CC1` the figure was -1.28%; with `CC(C)(C)c1ccc(C(=O)Nc2ccc(-c3nc4ccccc4[nH]3)cc2)cc1`, 1.05%. Same read-out and setting: with `COc1cccc(NCc2ccc(O)c3ncccc23)n1` the figure was 11.3%. On the same count and under the same terms, with `CC(=O)Nc1sc2c(c1-c1ccc3c(c1)OCCCO3)CCNC2` the figure was -6.49%; with `Cc1cc(NS(=O)(=O)c2ccc(NC(=O)Cc3cccc(Cl)c3)cc2)no1`, -13.8%; with `O=C1CCCC2=C1C(c1[nH]ncc1Cl)N=C(Nc1nc3ccccc3s1)N2` (stereo not given), 0.541%.
